Source: PubChem
ERK EGF inh: blocks ERK signaling stimulated by EGF; HEK293-V1b, EGF-stimulated phospho-ERK AlphaScreen; Potency, µM (top dose mostly 11.5 µM), hits mostly inhibitors; hit rate 0.41% among 130,000; AID 1454; active = well fitted inhibition curve with a large enough effect; also: nearly all actives have a fitted effect of over 55% in size
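HEK293 cells stably expressing V1b receptor, serum-reduced (1% FBS) overnight, got compound for 30 min at 37C, then 25 nM EGF for 5 min. Lysate phospho-ERK read by AlphaScreen SureFire; AC50 from Hill fits.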
Hits are given with their value; i = inactive. Only a selection was taken, and hits are over-represented in it overall.

SMILES | ERK EGF inh
C=C(C(C)=O)C(O)c1cccc(Br)c1 (stereo unspecified) | i
Cc1nc2cnc(N3CCOCC3)nc2n(CCC#N)c1=O | i
CC[C@H](C)[C@@H](NC(=O)O[C@@H]1C(=O)c2ccc(OC)cc2O[C@H]1c1cccc(C(F)(F)F)c1)C(=O)OC | i
C=CCOC(=O)C1=C(C)NC(C)=C(C(=O)OCC=C)C1c1ccco1 | i
CCc1ccc(-n2cccc2/C=C2/C(=N)N3C(=NC2=O)SN=C3S(C)(=O)=O)cc1 | i
O=C(Nc1ccc(N2CCOCC2)nc1)c1cccs1 | i
C=CCOC(=O)C1=C(C)Nc2[nH]c(=O)[nH]c(=O)c2C1c1ccccc1 (stereo unspecified) | i
CN(C)c1ccc(NC2=C(Cl)C(=O)c3ccccc3C2=O)cc1 | 14.1µM
Cc1nn(CC(=O)NCc2ccccc2F)c(C)c1[N+](=O)[O-] | i
Cc1cc(C(=O)CSc2nc3ccccc3[nH]2)c(C)n1Cc1ccco1 | 17.8µM
CC(=O)c1cccc(NC(=O)Nc2csc3c2CCCC3)c1 | 25.1µM
COC(=O)N[C@@H](/C=C/c1ccccc1)/C(C(=O)OC)=C(\C)NCc1ccccc1 | i
Oc1ccc(Nc2ncnc3scc(-c4ccccc4)c23)cc1 | 22.4µM
Cc1sc2ncnc(N/N=C/c3cccc(O)c3)c2c1C | i
COc1ccc(C(=O)N2CCC3(CCN(Cc4ccccc4OC)CC3)CC2)cc1 | i
COCC1=C2c3ccccc3[C@H](C[N+](=O)[O-])C(C(=O)OC)(C(=O)OC)C[C@@H]2n2c(=O)n(-c3ccccc3)c(=O)n2C1 | i
CO[C@]12CC(COC(=O)c3cncc(Br)c3)CN(C)[C@@H]1Cc1cn(C)c3cccc2c13 (stereo partly specified) | i
COc1ccc(C2C3(C#N)C(N)=NC(OC)(OC)C23C#N)cc1 (stereo unspecified) | 25.1µM
CC(C)CC1=NN2C(=N)/C(=C\c3coc4ccccc4c3=O)C(=O)N=C2S1 | i
Cc1ccc(N/C(=N/S(=O)(=O)c2cccs2)c2ccccc2)c(C)c1 | i
CC(=O)N1CCC2(CC1)CCN(c1ncccn1)CC2 | i
O=C1C=C(Nc2ccccc2)C(=O)c2ccccc21 | 25.1µM
CC(=O)Nc1ccc(Nc2nc(C)c([N+](=O)[O-])c(Nc3ccccc3)n2)cc1 | 31.6µM
CC(=O)Oc1cc(OC(C)=O)c2c(=O)cc(-c3ccc(OC(C)=O)c(OC(C)=O)c3)oc2c1 | i
O=C(O)c1ccc(C(=O)C(=O)c2ccccc2)cc1 | i
SMILES | ERK EGF inh
Cc1ccc(S(=O)(=O)N/N=C/c2cccn2-c2ccc(Cl)cc2)cc1 | i
Cc1nn(CC(=O)NCc2cc3ccccc3[nH]2)c(C)c1[N+](=O)[O-] | 14.1µM
CO[C@]1(NC(=O)C(C(=O)O)c2ccc(O)cc2)C(=O)N2C(C(=O)O)=C(CSc3nnnn3C)COC21 (stereo partly specified) | i
Cc1cccc(Nc2c([N+](=O)[O-])c(=O)n(C)c3ccccc23)c1 | i
Cc1nc2cnc(Oc3ccccc3)nc2n(CCc2ccccc2)c1=O | i
N[C@H](C(=O)O)[C@@H]1C[C@@H]1C(=O)O | i
CC1=CC(=O)c2ccccc2C1=O | i
COc1ccc2c(c1)c(CC(=O)NCc1ccc3c(c1)OCO3)c(C)n2C(=O)c1ccc(Cl)cc1 | i
CN1CCN(c2ccnc(-c3ccccc3C(F)(F)F)n2)CC1 | i
O=C(Oc1ccc(NC2=C(Cl)C(=O)c3ccccc3C2=O)cc1)c1ccc([N+](=O)[O-])cc1 | i
CCCCCCCCCCCCC/C=C/[C@@H](O)[C@H](CO)NC(=O)CCCCCCCCCCCCCCC | i
CCCCCn1c(=N)n(CC(O)COc2ccccc2OC)c2ccccc21 (stereo unspecified) | i
O=C(Nc1ccc2cn[nH]c2c1)c1ccccc1F | i
Fc1ccc(CSc2ncnc3c2oc2ccccc23)cc1 | i
CCCCNc1nc(C)nc2c1nc(-c1ccccc1)n2CCN1CCCCC1 | i
COc1ccc(-c2nc(-c3cccc([N+](=O)[O-])c3O)cc(=O)o2)cc1OC | i
CC(C)(C)Nc1oc(-c2ccccc2)nc1-c1ccccc1F | i
Cc1ccc2c(c1)c(C)c(C)n2CC(O)CN1CCOCC1 (stereo unspecified) | i
CCn1cnc2c(oc3ccccc32)c1=O | i
COc1ccc2c(c1)O[C@@H](c1cccc(C(F)(F)F)c1)[C@H](OC(=O)N[C@H](C)C1CCCCC1)C2=O | i
C=CCOC(=O)C1=C(C)NC(C)=C(C(=O)OCC=C)C1/C=C/c1ccccc1 | 25.1µM
O=C1C(Nc2ccccc2)=C/C(=N/S(=O)(=O)c2cccs2)c2ccccc21 | 14.1µM
CCCC[C@@H]1C[C@H]1C(NC(=O)c1ccco1)c1ccccc1 (stereo partly specified) | i
Cc1cc(C(=O)CSc2nncs2)c(C)n1Cc1ccco1 | i
CC(=O)N1CCC2(CCN(Cc3cc(C(F)(F)F)cc(C(F)(F)F)c3)CC2)CC1 | i
CC1=NN(c2ccc(Cl)cc2)C(=O)/C1=C\c1cccn1-c1ccc(S(N)(=O)=O)cc1 | 25.1µM
CC(C)(C)c1ccc(OC(=O)c2cccnc2)cc1 | i
O=C(Nc1ccc2cn[nH]c2c1)c1c(Cl)cccc1Cl | i
